Experimental data as given in PubChem BioAssay (Tox21).
Results filed as inconclusive are left out. Calls of active or inactive are those of the source. Unless noted, the call rests on the fitted dose curve; in most records, active means well fitted curve in the direction sought with a large enough effect in the repeat runs; inconclusive means weak or mixed curves; inactive means no such curve, though single readings can be large; an effect the other way counts as inactive or inconclusive.

Tests used:
[1] = qHTS assay to identify small molecule antagonists of the estrogen receptor alpha (ER-alpha) signaling pathway using the BG1 cell line in the presence of 0.1 nM 17-beta-estradiol - cell viability counter screen (AID 1259241); further: nearly all actives have a fitted effect of over 40% in size
Summary of the method: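 CellTiter-Fluor read (30 min, 37C) on ER-alpha/ERE-luc VM7Luc4E2 cells; 22 hr compound treatment; agonist 0.1 nM E2 final; same-well multiplex.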

[2] = qHTS assay to identify small molecule antagonists of the androgen receptor (AR) signaling pathway using the MDA cell line in the presence of 0.5 nM R1881 - cell viability counter screen (AID 1259242); further: nearly all actives have a fitted effect of over 45% in size
Summary of the method: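 Concentration-response screen of compounds for toxicity in MDA-kb2 reporter cells: 16 hr at 37C with 0.5 nM R1881, endpoint live-cell protease fluorescence measured in the reporter wells.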

[3] = qHTS assay to identify small molecule HDAC inhibitors (AID 1259364);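 further: wild-type HCT-116 cells with endogenous class I/II HDAC activity; top concentration of the series differs between compounds; nearly all actives have a fitted effect of over 45% in size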
Summary of the method: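 Screening used wild-type human colon HCT-116 cells incubated overnight, dosed with compounds for 2 hours, and assayed with a homogeneous luminogenic HDAC I/II reagent for 30 minutes at room temperature.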

[4] = qHTS assay to identify small molecule HDAC inhibitors - cell viability counter screen (AID 1259365); further: series mostly up to about 92 µM; nearly all actives have a fitted effect of over 50% in size
Summary of the method: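 To flag cytotoxic hits, 1,500 wild-type HCT-116 cells per well, plated the day before, receive test compounds for 2hr at 37 C before CellTiter-Glo reagent and a luminescence read.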

[5] = qHTS assay to identify small molecule agonists of the sonic hedgehog signaling (Shh) pathway - cell viability counter screen (AID 1259366); further: nearly all actives have a fitted effect of over 50% in size
Summary of the method: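 Fluorescence from CellTiter-Fluor reports live cells in this counter screen. NIH/3T3-derived Gli1-Luc reporter cells receive test compounds for 24hr at 37C; reagent goes in at 23hr.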

[6] = qHTS assay to identify small molecule antagonists of the sonic hedgehog signaling (Shh) pathway - cell viability counter screen (AID 1259367); further: nearly all actives have a fitted effect of over 55% in size
Summary of the method: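 Fluorescence read-out (CellTiter-Fluor, 1 hr at 37C) taken after 23 hr compound treatment of 3T3 Gli1-Luc cells stimulated with conditioned medium. Cells were seeded at 2,000 per well and pre-incubated 4 hr.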

[7] = qHTS assay to identify small molecule agonists of the sonic hedgehog signaling (Shh) pathway (AID 1259368; calls by dose curve;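 further: NIH/3T3-derived 3T3Gli1-Luc cells carrying a stable Gli1-driven firefly luciferase reporter; series mostly up to about 92 µM; nearly all actives have a fitted effect of over 15% in size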)
Summary of the method: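 Hedgehog pathway agonism scored by increased firefly luciferase luminescence in 3T3Gli1-Luc cells treated 24 hr at 37 C; detection used a 30 min room-temperature reagent incubation.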

[8] = qHTS assay to identify small molecule phospholipidosis (PLD) inducers (AID 1259344; active means well fitted curve in the direction sought with a large enough effect; an effect the other way counts as inactive or inconclusive)
Summary of the method: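 Read-out is LipidTOX Red fluorescence (ex 595/em 615) imaged in HepG2 cells after 24 h compound exposure at 37 C, with Hoechst nuclear counterstain (ex 352/em 461) allowing per-cell normalisation.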

[9] = target: Androgen receptor (Homo sapiens) (UniProt P10275); experiment: qHTS assay to identify small molecule antagonists of the androgen receptor (AR) signaling pathway using the MDA cell line in the presence of 0.5 nM R1881 (AID 1259243); further: nearly all actives have a fitted effect of over 50% in size
Summary of the method: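 With R1881 held at 0.5 nM (final), compound effects on MMTV-luciferase expression in MDA-kb2 cells were scored by luminescence after a 16 hr, 37C incubation.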

[10] = target: Estrogen receptor (Homo sapiens) (UniProt P03372); experiment: qHTS assay to identify small molecule antagonists of the estrogen receptor alpha (ER-alpha) signaling pathway using the BG1 cell line in the presence of 0.1 nM 17-beta-estradiol (AID 1259244); further: nearly all actives have a fitted effect of over 50% in size
Summary of the method: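 Compounds were tested against 0.1 nM (final) 17beta-estradiol in VM7Luc4E2 cells, which express full-length ER-alpha and an ERE-luciferase reporter; luminescence was recorded following 22 h exposure.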

Measured: Potency

Sequence of Androgen receptor (Homo sapiens) (P10275 whole entry, looked up): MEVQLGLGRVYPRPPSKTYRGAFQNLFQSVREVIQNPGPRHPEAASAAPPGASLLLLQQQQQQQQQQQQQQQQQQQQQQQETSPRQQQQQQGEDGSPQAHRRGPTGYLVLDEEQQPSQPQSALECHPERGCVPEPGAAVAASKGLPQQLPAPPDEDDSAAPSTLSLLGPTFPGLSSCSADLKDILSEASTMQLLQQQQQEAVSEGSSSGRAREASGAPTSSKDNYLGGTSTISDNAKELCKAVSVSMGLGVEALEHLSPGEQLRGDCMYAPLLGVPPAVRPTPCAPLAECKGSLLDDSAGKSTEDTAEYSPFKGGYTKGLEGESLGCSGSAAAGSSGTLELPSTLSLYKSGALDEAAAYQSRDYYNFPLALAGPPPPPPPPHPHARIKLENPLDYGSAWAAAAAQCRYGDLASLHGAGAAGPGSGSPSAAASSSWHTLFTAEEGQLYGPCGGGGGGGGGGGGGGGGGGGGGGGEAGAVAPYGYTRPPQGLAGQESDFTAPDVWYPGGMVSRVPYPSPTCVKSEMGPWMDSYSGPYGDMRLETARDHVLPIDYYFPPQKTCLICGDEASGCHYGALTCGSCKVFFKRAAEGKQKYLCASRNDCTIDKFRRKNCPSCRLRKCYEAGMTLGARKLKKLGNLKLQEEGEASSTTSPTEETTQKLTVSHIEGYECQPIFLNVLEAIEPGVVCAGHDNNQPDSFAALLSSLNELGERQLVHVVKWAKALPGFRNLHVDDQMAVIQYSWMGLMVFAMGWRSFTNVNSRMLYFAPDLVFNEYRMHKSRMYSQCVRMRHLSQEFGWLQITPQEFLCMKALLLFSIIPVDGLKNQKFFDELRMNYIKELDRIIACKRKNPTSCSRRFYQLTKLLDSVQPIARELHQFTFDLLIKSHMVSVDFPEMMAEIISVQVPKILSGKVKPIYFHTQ
Sequence of Estrogen receptor (Homo sapiens) (P03372 whole entry, looked up): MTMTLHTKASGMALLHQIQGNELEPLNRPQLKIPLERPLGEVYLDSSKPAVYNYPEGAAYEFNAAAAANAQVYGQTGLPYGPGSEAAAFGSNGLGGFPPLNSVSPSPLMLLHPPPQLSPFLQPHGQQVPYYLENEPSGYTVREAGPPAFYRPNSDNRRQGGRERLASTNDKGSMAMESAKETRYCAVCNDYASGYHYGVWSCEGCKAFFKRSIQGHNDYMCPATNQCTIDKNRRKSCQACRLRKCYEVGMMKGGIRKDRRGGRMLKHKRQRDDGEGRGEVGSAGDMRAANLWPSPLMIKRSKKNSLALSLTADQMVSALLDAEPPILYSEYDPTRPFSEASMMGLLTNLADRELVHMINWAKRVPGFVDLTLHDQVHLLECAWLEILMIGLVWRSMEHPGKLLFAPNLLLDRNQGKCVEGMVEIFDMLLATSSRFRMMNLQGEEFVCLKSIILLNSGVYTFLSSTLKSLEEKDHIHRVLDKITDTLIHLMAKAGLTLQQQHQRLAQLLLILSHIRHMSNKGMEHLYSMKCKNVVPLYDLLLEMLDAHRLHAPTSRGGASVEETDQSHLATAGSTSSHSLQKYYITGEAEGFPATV

CNC(=O)Oc1cc(C)cc(C(C)C)c1
not listed: [8] | [9] | [10]
inactive: all other assays above

CC(=O)O.CC(=O)O.CC(=O)O.CC(=O)O.CC(=O)O.CC(=O)O.CC(=O)O.O.O.[Cr].[Cr].[Cr]
not listed: [8] | [9] | [10]
inactive: all other assays above

O=P(Cl)(Cl)Cl
not listed: [8] | [9] | [10]
inactive: all other assays above

Cc1ccc2cc3c(ccc4ccccc43)c3c2c1CC3
not listed: [8] | [9] | [10]
inactive: all other assays above

CN=C=O
not listed: [8] | [9] | [10]
inactive: all other assays above

CC1CCCC1
not listed: [8] | [9] | [10]
inactive: all other assays above

O=C(O)[C@H](O)[C@@H](O)C(=O)O
not listed: [8] | [9] | [10]
inactive: all other assays above

[O-][Cl+3]([O-])([O-])O
not listed: [8] | [9] | [10]
inactive: all other assays above

CC(C)Br
not listed: [8] | [9] | [10]
inactive: all other assays above

CCCC[N+]1(C)CCCC1 (tested in a mixture with another compound)
not listed: [8] | [9] | [10]
inactive: all other assays above

CC(C)[C@@H](Nc1ccc(C(F)(F)F)cc1Cl)C(=O)OC(C#N)c1cccc(Oc2ccccc2)c1 (stereo partly specified)
not listed: [8] | [9] | [10]
inactive: all other assays above

ClSC(Cl)(Cl)Cl
not listed: [8] | [9] | [10]
inactive: all other assays above

Clc1cc(Cl)c(-c2cc(Cl)c(Cl)cc2Cl)cc1Cl
not listed: [8] | [9] | [10]
inactive: all other assays above

C=CCBr
not listed: [8] | [9] | [10]
inactive: all other assays above

CCCCCON=O
not listed: [8] | [9] | [10]
inactive: all other assays above

C1=CCC=C1
not listed: [8] | [9] | [10]
inactive: all other assays above

CCCCON=O
not listed: [8] | [9] | [10]
inactive: all other assays above

CN(C)CCc1c[nH]c2ccccc12
not listed: [6] | [9] | [10]
inactive: all other assays above

CC(=O)[O-].CC(=O)[O-].O.O.O.[Pb+2]
not listed: [8] | [9] | [10]
inactive: all other assays above

Cc1ccn2nc(S(=O)(=O)Nc3c(F)cccc3F)nc2n1
not listed: [8] | [9] | [10]
inactive: all other assays above

COCCC#N
not listed: [8] | [9] | [10]
inactive: all other assays above

O=Cc1ccccc1
not listed: [9] | [10]
inactive: all other assays above

O=[N+]([O-])C(Br)Br
not listed: [2] | [8] | [10]
inactive: all other assays above

COc1nc(C)nc(NC(=O)NS(=O)(=O)c2ccccc2Cl)n1
not listed: [8] | [9] | [10]
inactive: all other assays above

O=S(=O)(O)F
not listed: [2] | [8] | [9]
inactive: all other assays above
